# Measured values published in PubChem BioAssay (NCATS).
# Results filed as inconclusive are left out. Entries that show only a call come without a potency. Unmarked numbers belong to inactive results. Calls of active or inactive are those of the source. The call rests on the fitted dose curve; in most records, active means well fitted curve in the direction sought with a large enough effect; inconclusive means small, poorly fitted or top-dose-only effect, or another doubt; inactive means no such curve, though single readings can be large; an effect the other way counts as inactive or inconclusive.
# How the values were obtained:
# [1] = molecular target: Cellular tumor antigen p53 (Homo sapiens) (UniProt P04637); assay: Primary qHTS for small molecule compounds that upregulate eGFP-tagged delta133p53alpha (in N-terminal) cells. (AID 2060322); details: NCI-H358 eGFP-delta133p53alpha fluorescence, 24 h; activation: stronger effect = higher value; further: nearly all actives have a fitted effect of over 75% in size; further: potency means the concentration at half of the fitted maximal effect; on activation: series mostly up to about 56 µM
# Outline: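 NCI-H358 cells pre-induced 24 h with 10 ng/ml doxycycline to express N-terminal eGFP-delta133p53alpha, then dosed 24 h at 37C without doxycycline; fixed, Hoechst-stained, GFP intensity by laser scanning cytometry, normalized to DMSO (0%) and 57.5 uM 5-azacytidine (100%).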
# [2] = molecular target: Aldehyde dehydrogenase, mitochondrial (Homo sapiens) (UniProt P05091); assay: qHTS for Inhibitors of the Aldehyde Dehydrogenase Family (ALDH2) Primary screen (AID 2061308); further: nearly all actives have a fitted effect of over 55% in size
# [3] = molecular target: Retinaldehyde dehydrogenase 3 (Homo sapiens) (UniProt P47895); assay: qHTS for Inhibitors of the Aldehyde Dehydrogenase Family (ALDH1A3) Primary screen (AID 2061315)
# Chain of Cellular tumor antigen p53 (Homo sapiens) (P04637 whole entry, looked up): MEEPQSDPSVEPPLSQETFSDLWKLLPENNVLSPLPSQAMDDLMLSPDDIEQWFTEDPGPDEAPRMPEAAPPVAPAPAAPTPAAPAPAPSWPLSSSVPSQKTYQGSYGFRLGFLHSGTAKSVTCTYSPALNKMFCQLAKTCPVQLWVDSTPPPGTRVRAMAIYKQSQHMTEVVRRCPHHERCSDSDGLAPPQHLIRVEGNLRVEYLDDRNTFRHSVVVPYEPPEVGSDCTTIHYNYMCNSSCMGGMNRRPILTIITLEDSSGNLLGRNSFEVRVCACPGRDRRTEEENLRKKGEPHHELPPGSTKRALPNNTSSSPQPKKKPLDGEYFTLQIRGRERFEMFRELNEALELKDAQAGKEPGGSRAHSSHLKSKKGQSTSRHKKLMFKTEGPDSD
Structure (SMILES),activation [1],Potency [2],Potency [3],Potency [1]
C=C(C)[C@H]1C[C@@H](O)C(=C)CC[C@@H](O)C(=C)[C@@H](O)C1,-8.04%,inactive,inactive,
CC1=C2[C@@H]([C@H](C)CC[C@H]2/C=C(\C)C(=O)O)[C@H](O)C1,-10.7%,inactive,inactive,
CC(=O)[C@H]1CC[C@H]2[C@@H]3CC=C4C[C@@H](OS(=O)(=O)O)CC[C@]4(C)[C@H]3CC[C@]12C,-4.33%,inactive,inactive,
COc1ccc(C2C(C(=O)O)C(C(=O)O)C2c2ccc(OC)cc2O[C@@H]2O[C@H](CO)[C@@H](O)[C@H](O)[C@H]2O)c(O[C@@H]2O[C@H](CO)[C@@H](O)[C@H](O)[C@H]2O)c1 (stereo not given in full),7.63%,inactive,inactive,
C=C(C)C1CCC2(C(=O)O)CCC3(C)C(CCC4C5(C)C(C=O)C(O)C(C)(C)C5CCC43C)C12 (stereo not given),-19.8%,inactive,inactive,
C[C@@H](CC[C@@H]1[C@@]2(C)CCCC(C)(C)C2CC[C@@]1(C)O)CC(=O)O (stereo not given in full),-12.2%,inactive,inactive,
COc1cc(-c2cc(-c3cccc(O)c3)cnc2N)cc(OC)c1OC,,inactive,inactive,16.9 µM (active)
C/C=C(\C)C(=O)O[C@H]1C=CC(=O)O[C@H]1/C=C/[C@@H](O)[C@H](C)O,,inactive,inactive,26.9 µM (active)
COC(=O)C1=CO[C@@H](O[C@@H]2O[C@H](CO)[C@@H](O)[C@H](O)[C@H]2O)[C@@H]2[C@@H](C)[C@@H](O)C(O)[C@H]12 (stereo not given in full),14.5%,inactive,inactive,
C=C1CCC2C(C)(C(=O)O)CCCC2(C)C1CC/C(=C\CO)CO (stereo not given),3.57%,inactive,inactive,
O=C(O[C@H]1[C@@H]2C[C@@H]3OC[C@@](O)([C@H]2[C@H](O[C@@H]2O[C@H](CO)[C@@H](O)[C@H](O)[C@H]2O)O3)[C@@H]1O)c1ccccc1,5.36%,inactive,inactive,
CC(=O)/C=C/C1(O)C(C)CC(O[C@@H]2O[C@H](CO)[C@@H](O)[C@H](O)[C@H]2O)CC1(C)C (stereo not given in full),2.68%,inactive,inactive,
CC1CC(O)C2(C)C(C(=O)O)=CCCC2C1(C)CCc1ccoc1 (stereo not given),8.93%,inactive,inactive,
COc1cc(C2Oc3c(O)cc(CCCO)cc3C2CO)ccc1O[C@H]1O[C@H](C)[C@@H](O)[C@H](O)[C@@H]1O (stereo not given in full),-19.1%,inactive,inactive,
C=CC(C)(O)CC[C@H]1C(=C)CCC2[C@](C)(C(=O)O)CCC[C@@]21C (stereo not given in full),24.1%,inactive,inactive,
C[C@H]1CC[C@@]2(OC1)O[C@H]1CC3C4CC[C@H]5C[C@@H](O)CC[C@]5(C)C4CC(=O)[C@]3(C)[C@H]1[C@@H]2C (stereo not given in full),25.9%,inactive,inactive,
CCC(C)C(=O)OC1CC(O)C23C4OCC5(C(O)CC2C1(C)C(O)O4)C3C(=O)CC1(C)C(c2ccoc2)CC2OC215 (stereo not given),22.1%,inactive,inactive,
COc1ccc(Sc2ccc(NC(=O)c3ccccc3Cl)cc2C#N)cc1,20.3%,inactive,inactive,
CC1(C(=O)O)CCCC2(C)C3CC4C5CC3(CCC12)CC45C (stereo not given),17.9%,inactive,inactive,
CC(=O)O[C@H]1CC2C(COC(=O)CC(C)C)=CO[C@@H](OC(=O)CC(C)C)C2[C@]12CO2 (stereo not given in full),,inactive,inactive,10.4 µM (active)
CC1(C)CC[C@]2(C(=O)O)CC[C@]3(C)C(=CCC4[C@@]5(C)CC[C@H](O[C@@H]6O[C@H](C(=O)O)[C@@H](O)[C@H](O)[C@H]6O)C(C)(CO)C5CC[C@]43C)C2C1 (stereo not given in full),12.2%,inactive,inactive,
COC1(CC(C)C)NC(=O)C(O)(Cc2ccccc2)NC1=O (stereo not given),-16.8%,inactive,inactive,
CC(=C\C(C)O)/C=C(\C)C(=O)CC1CC(CC(N)=O)CC(=O)O1 (stereo not given),-16.8%,inactive,inactive,
O=C(O)/C=C/c1ccc(-c2ccc(O)c(C34CC5CC(CC(C5)C3)C4)c2)cc1,,inactive,inactive,26.9 µM (active)
CC(=O)OCC(=O)O[C@@H]1[C@H]2[C@@H](OC(=O)c3ccccc3)[C@@H](C)C[C@]2(O)[C@H](OC(C)=O)C2(C)[C@H]3CC(C)(C)C(=O)[C@@H]3CC1(OC(C)=O)[C@@H]2OC(C)=O (stereo not given in full),-11.6%,inactive,inactive,
